# According to PubChem BioAssay (NCI):
# Several values for one entry are separate records, joined by “and”; a condition that tells them apart may be missing. Equal entries are not always repeated. This is part of a sample that, as a whole, favours compounds with a hit. Of some 83,000 tested, about 20% had one in any assay.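 Plates (96-well) were seeded with cells, treated with compound at one concentration, and incubated for 48 hours before percent growth was determined.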 Values without a mark were called inactive. Activity calls are given as the source filed them. How the source made its calls: active means growth percent below 10; inactive means the rest.
# System: MDA-MB-468 breast
# Assay: NCI-60 one-dose screen, 48 h (100 = growth as untreated, 0 = no growth, -100 = all killed)
# Settings: 10 µM unless noted
row,Structure (SMILES),growth
1,COc1ccc(C(=O)N2c3ccccc3Sc3ccccc32)c(F)c1,-13.7% (active)
2,CCCCCCCCCCCCCCCCCCOP(=O)([O-])OC1CC[N+](C)(C)CC1,0% (active)
3,CCc1ccc(-c2ccc(-n3nc(C)c4c(N)nc(Cc5ccccc5)nc43)cc2)cc1,38.9%
4,N=C(N)c1ccc(-c2ccc(-c3cncc4ccccc34)s2)cc1F,-90.6% (active)
5,Cc1cc(C)c2c(-c3nnc(N)s3)cc(=O)oc2c1,104%
6,Clc1nc(Oc2ccccc2)nc(-c2cn(-c3ccccc3)c3ccccc23)n1,88.2%
7,CCOc1ccc2cc(-c3nn(CC4CCNCC4)c4ncnc(N)c34)ccc2c1,93.3% and 40.5%
8,O=C1c2ccccc2C2(c3ccc(O)cc3)c3ccccc3Oc3cccc1c32 (stereo unspecified),-8.79% (active)
9,O=C1C(=O)c2cc([N+](=O)[O-])ccc2-c2ccccc21,-96.2% (active)
10,C=CCOc1cccc(/C=C2\SC(=Nc3ccc(O)cc3)NC2=O)c1,-7.52% (active)
11,CCN(CC)P(=O)(N(CC)CC)N(CCCSC/C=C(\C)CC/C=C(\C)CCC=C(C)C)CCCN1CCN(C)CC1,92.4%
12,Cc1c(Cl)cccc1C(=O)Nc1nc2c(s1)CN(C(=O)Nc1cccc(C(F)(F)F)c1)CC2,16.7%
13,O=C(CN1CCOCC1)Nc1ccc2ncnc(Nc3ccc(OCc4cccc(F)c4)c(Cl)c3)c2c1,-25.1% (active)
14,COc1ccc(-c2cc(-c3ccc(Cl)cc3)c(C#N)c(=O)n2CCCCC(=O)Nc2ccccc2N)cc1,47.9%
15,NC(CCC(=O)NC(CS)C(=O)NCC(=O)O)C(=O)O (stereo unspecified),102%
16,OC(c1cc2cc(Cl)c(Cl)cc2c2cc(C(F)(F)F)ccc12)C1CCCCN1 (stereo unspecified),-92.2% (active)
